# Measurements published in PubChem BioAssay.
# Activity calls are given as the source filed them. Unless noted, how the calls were made is not given here.
# Assays:
# [1] = system: Wnt5a (protein binding on small-molecule microarray); experiment: Wnt5a binders on small-molecule microarray, primary screen, biophysical, 635/667 nm fluorescence (AID 1142); details: 635 nm fluorescence, higher = more signal;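 further: fluorescence read at 667 nm with signal to noise per printed feature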
# [2] = cell viability in Huh7 cells, primary screen, cytotoxicity control for HCV replication inhibitor project, CellTiter-Glo luminescence, basal, 48 h (AID 1143); details: Huh7 HCV replicon, higher = more signal, called active from +8 up or from −8 down;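 further: Huh7 hepatoma cells carrying a hepatitis C replication reporter with no stimulus; test concentration not given here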
# [3] = P. aeruginosa biofilm formation inhibitors, primary screen, PAO1 strain, BacTiter-Glo luminescence, LB-PBS (AID 1144); details: 12 h, higher = more signal
# [4] = CREB reporter modulators without forskolin, primary screen, cell-based, PC12, CRE-LacZ reporter, unstimulated (AID 1145); details: no forskolin, luminescence, 4.5 h, higher = more signal, called active from +8 up or from −8 down
# [5] = CREB reporter modulators under forskolin, primary screen, cell-based, PC12, CRE-LacZ reporter, forskolin-stimulated (AID 1146); details: luminescence, 4.5 h, higher = more signal, called active from +8 up or from −8 down;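 further: PC12 cells with 6xCRE LacZ reporter stimulated by forskolin 10 µM; beta-galactosidase reporter signal reflecting CREB driven transcription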
# [6] = target: Streptavidin (Streptomyces avidinii) (UniProt P22629); experiment: streptavidin binders on small-molecule microarray, primary screen, artefact control for SMM compound annotation, biophysical, 635/667 nm fluorescence (AID 1147); details: streptavidin binding, higher = more signal;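 further: signal reflects streptavidin binding to arrayed compounds as a control protein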
# [7] = small-molecule binders of probe aInhba, primary screen, biochemical, small-molecule microarray, 635/667 nm fluorescence (AID 1148); details: higher = more signal;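 further: score merges 667nm spot fluorescence with signal-to-noise for antibody binding to printed compounds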
# Torsin-1A (Homo sapiens) [8] = target: Torsin-1A (Homo sapiens) (UniProt O14656); experiment: torsin A binders from cell lysate, primary screen, small-molecule microarray, wild-type, 635/667 nm (AID 1149); details: COS7 hTOR1A-WT lysate, 635 nm fluorescence, higher = more signal
# Torsin-1A (Homo sapiens) [9] = target: Torsin-1A (Homo sapiens) (UniProt O14656); experiment: small-molecule binders of mutant TOR1A in lysate, primary screen, cell lysate, small-molecule microarray, COS7 lysate, 635/667 nm fluorescence (AID 1150); details: COS7 hTOR1A mutant lysate, 635 nm fluorescence, higher = more signal;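 further: score pools 667 nm emission and signal to noise measuring lysate protein binding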
# [10] = system: Sonic hedgehog protein (Shh); experiment: small-molecule binders of Shh protein, primary screen, biochemical, small-molecule microarray, 635/667 nm fluorescence (AID 1151); details: small-molecule microarray binding, 635 nm fluorescence; higher = more signal;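 further: Shh protein binding to compounds spotted on small-molecule microarray slides; score combines spot fluorescence intensity with signal-to-noise across triplicate slides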
# [11] = E. coli DRC41 culture turbidity changes, primary screen, E. coli filamentation inducer project, strain DRC41, OD650, 48 h (AID 1152);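 further: E. coli MC1000 strain DRC41 lacking acrAB efflux pump and sulA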; details: E. coli DRC41 (acrAB sulA), higher = more signal, called active from +8 up or from −8 down
# [12] = small-molecule binders of probe aLefty1, primary screen, biochemical, small-molecule microarray, 635/667 nm fluorescence (AID 1153); details: higher = more signal;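 further: score merges spot fluorescence with signal-to-noise ratio from the scanned slide images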
# [13] = PSAC antagonists in infected red cells, primary screen, cell-based, P. falciparum Indochina, OD700, 1 h (AID 1154); details: P. falciparum Indochina infected RBC osmotic lysis, higher = more signal, called active from +8 up or from −8 down
# [14] = PSAC antagonists in infected red cells, primary screen, cell-based, P. falciparum Indochina, OD700, 2 h (AID 1155);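 further: lysis reports solute entry through the parasite surface anion channel PSAC; channel blockers reduce lysis of infected cells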; details: P. falciparum Indochina infected erythrocytes, osmotic lysis OD700; higher = more signal, called active from +8 up or from −8 down
# [15] = osmotic lysis modulators in infected erythrocytes, primary screen, PSAC antagonist project, cell-based, P. falciparum Indochina, OD700, 3 h (AID 1156); details: higher = more signal, called active from +8 up or from −8 down
# [16] = PSAC antagonists in infected red cells, primary screen, cell-based, P. falciparum Indochina, OD700, 18 h (AID 1157); details: P. falciparum Indochina infected erythrocytes, osmotic lysis OD700, 18 h; higher = more signal, called active from +8 up or from −8 down
# [17] = modulators of S6 phosphorylation in cells, primary screen, cell-based, A549, cytoblot, luminescence, serum-stimulated (AID 1158); details: A549 phospho-S6 cytoblot, 5 h, higher = more signal;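 further: serum-stimulated A549 lung adenocarcinoma cells; signal is phosphorylated S6 detected by cytoblot immunostaining with HRP secondary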
# [18] = target: NADPH oxidase 2 (Homo sapiens) (UniProt P04839); experiment: NOX2-dependent H2O2 signal modulators, primary screen, NOX inhibitor project, cell-based, HEK293-NOX2, PMA-stimulated, Amplex Red fluorescence (AID 1159); details: 45 min, higher = more signal, called active from +8 up or from −8 down; further: test concentration not given here
# [19] = target: NADPH oxidase 4 (Homo sapiens) (UniProt Q9NPH5); experiment: NOX4-dependent H2O2 signal modulators, primary screen, NOX inhibitor project, cell-based, HEK293-NOX4, tetracycline-induced, Amplex Red fluorescence (AID 1160); details: 45 min, higher = more signal, called active from +8 up or from −8 down
# [20] = target: NADPH oxidase 5 (Homo sapiens) (UniProt Q96PH1); experiment: NOX5-dependent H2O2 signal modulators, primary screen, NOX inhibitor project, cell-based, HEK293-NOX5, Amplex Red fluorescence (AID 1161); details: HEK293-NOX5, ionomycin, 45 min, higher = more signal
# NADPH oxidase 5 (Homo sapiens), sequence (Q96PH1 whole entry, looked up): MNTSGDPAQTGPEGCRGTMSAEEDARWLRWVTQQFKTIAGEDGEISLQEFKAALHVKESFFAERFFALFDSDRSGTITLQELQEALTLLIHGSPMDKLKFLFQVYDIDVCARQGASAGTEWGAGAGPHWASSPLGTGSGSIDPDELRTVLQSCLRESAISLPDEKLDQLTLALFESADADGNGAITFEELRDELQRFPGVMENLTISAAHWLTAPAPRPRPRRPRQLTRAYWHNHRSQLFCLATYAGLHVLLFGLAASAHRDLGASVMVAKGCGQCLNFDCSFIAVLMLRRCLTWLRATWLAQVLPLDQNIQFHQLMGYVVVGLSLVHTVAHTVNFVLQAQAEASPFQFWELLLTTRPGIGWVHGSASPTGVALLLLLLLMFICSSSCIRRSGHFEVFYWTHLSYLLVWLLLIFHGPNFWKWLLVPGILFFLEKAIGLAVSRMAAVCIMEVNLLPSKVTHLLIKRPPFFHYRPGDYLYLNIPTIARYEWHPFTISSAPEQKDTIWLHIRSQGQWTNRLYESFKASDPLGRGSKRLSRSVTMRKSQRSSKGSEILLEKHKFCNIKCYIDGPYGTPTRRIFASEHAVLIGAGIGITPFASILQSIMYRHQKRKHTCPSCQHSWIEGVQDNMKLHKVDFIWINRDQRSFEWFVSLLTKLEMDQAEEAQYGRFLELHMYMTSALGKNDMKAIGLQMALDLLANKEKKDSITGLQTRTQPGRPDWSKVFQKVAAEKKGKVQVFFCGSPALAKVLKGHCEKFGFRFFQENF
# NADPH oxidase 2 (Homo sapiens), sequence (P04839 whole entry, looked up): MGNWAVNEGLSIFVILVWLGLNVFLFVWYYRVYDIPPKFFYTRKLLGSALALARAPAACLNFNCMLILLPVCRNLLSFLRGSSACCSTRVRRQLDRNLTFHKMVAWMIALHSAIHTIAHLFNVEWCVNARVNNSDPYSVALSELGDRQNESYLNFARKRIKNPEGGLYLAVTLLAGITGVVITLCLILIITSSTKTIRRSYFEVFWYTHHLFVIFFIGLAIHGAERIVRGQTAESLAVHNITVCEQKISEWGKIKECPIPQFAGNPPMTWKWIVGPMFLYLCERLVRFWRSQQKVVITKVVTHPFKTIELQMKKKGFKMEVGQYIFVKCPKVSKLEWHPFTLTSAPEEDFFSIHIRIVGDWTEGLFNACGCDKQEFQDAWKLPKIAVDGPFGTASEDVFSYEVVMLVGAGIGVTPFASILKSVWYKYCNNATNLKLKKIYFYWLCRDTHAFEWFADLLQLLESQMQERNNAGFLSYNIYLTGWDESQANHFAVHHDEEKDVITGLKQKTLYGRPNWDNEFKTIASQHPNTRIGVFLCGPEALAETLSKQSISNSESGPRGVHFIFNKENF
# NADPH oxidase 4 (Homo sapiens), sequence (Q9NPH5 whole entry, looked up): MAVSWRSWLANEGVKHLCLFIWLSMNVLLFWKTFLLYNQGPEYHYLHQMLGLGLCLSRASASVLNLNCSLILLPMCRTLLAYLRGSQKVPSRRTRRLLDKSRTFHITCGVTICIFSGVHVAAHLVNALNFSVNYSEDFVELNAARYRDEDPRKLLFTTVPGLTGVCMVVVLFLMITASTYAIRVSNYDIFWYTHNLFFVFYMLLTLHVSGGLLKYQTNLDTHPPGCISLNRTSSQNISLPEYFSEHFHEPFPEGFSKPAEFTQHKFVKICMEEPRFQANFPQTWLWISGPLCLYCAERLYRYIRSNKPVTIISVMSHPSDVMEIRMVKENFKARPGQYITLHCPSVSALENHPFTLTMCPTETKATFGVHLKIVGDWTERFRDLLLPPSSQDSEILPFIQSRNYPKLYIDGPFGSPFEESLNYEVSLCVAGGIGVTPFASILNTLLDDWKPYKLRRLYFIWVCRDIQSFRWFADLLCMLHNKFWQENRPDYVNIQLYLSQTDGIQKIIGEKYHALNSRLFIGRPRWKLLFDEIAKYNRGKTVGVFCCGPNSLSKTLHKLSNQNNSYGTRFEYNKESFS
# Torsin-1A (Homo sapiens), sequence (O14656 whole entry, looked up): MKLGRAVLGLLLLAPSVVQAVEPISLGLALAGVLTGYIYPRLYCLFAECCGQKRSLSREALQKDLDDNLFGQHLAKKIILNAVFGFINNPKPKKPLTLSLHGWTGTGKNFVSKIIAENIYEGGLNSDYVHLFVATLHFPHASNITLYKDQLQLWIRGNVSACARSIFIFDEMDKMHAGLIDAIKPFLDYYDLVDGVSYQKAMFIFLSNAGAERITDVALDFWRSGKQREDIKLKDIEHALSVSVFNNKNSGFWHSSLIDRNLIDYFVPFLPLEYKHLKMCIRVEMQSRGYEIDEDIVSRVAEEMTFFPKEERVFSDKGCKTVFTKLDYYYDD
# Streptavidin (Streptomyces avidinii), sequence (P22629 whole entry, looked up): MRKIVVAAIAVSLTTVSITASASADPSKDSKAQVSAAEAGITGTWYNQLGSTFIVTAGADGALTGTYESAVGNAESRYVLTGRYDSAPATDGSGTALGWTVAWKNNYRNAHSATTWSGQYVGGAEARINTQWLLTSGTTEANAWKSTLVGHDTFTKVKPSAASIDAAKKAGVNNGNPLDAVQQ
SMILES,composite z-score [1],z-score [2],z-score [3],z-score [4],z-score [5],composite z-score [6],composite z-score [7],composite z-score (Torsin-1A (Homo sapiens) [8]),composite z-score (Torsin-1A (Homo sapiens) [9]),composite z-score [10],z-score [11],composite z-score [12],z-score [13],z-score [14],z-score [15],z-score [16],z-score [17],z-score [18],z-score [19],z-score [20]
C[C@@H]1CC[C@H]2C(=O)O[C@@H](COc3ccc(C(C)(C)C)cc3)CN2[C@@H]1c1ccc(Br)cc1,-0.176,0.301 (inactive),0.256 (inactive),0.764 (inactive),0.403 (inactive),-0.259,-0.0987,-0.351,-0.188,-0.445,0.328 (inactive),-0.229,0.857 (inactive),0.681 (inactive),-1.34 (inactive),0.54 (inactive),-0.0874,-0.303 (inactive),0.732 (inactive),0.154
CC(CCN1CCc2nc(-c3ccccc3)c(-c3ccccc3)cc2C1)=NOC[C@@H](O)COCc1ccco1,0.133,0.42 (inactive),-0.255 (inactive),-0.878 (inactive),-0.724 (inactive),0.526,-0.0589,1.15,1.25,1.31,1.17 (inactive),-0.101,3.04 (inactive),0.369 (inactive),0.686 (inactive),0.195 (inactive),0.615,-0.636 (inactive),-0.00269 (inactive),-0.624
COc1ccc(O[C@H]2C=C[C@@H](c3ccccc3)O[C@@H]2CON=C(C)C)cc1,-0.0515,0.361 (inactive),-0.385 (inactive),0.113 (inactive),0.177 (inactive),0.446,-0.004,-0.0422,-0.222,-0.114,-2.05 (inactive),0.407,0.288 (inactive),-0.0779 (inactive),-0.541 (inactive),0.196 (inactive),-0.807,-0.254 (inactive),-0.311 (inactive),-0.684
CCCCC#C[C@@H]1C=C[C@H](OC(C)=O)[C@@H](COC(C)=O)O1,0.03,-4.37 (inactive),0.713 (inactive),-0.976 (inactive),2.86 (inactive),0.202,-0.154,0.568,0.234,0.437,-0.656 (inactive),-0.0111,0.604 (inactive),0.364 (inactive),-0.89 (inactive),-0.0473 (inactive),-0.268,-2.78 (inactive),1.05 (inactive),2.02
CO[C@H]1COC(=O)CC=C[C@@H](C)[C@H](OC)COC(=O)[C@@H]2CCCN2C(=O)CC=C[C@@H]1C,-0.0779,0.192 (inactive),0.474 (inactive),0.251 (inactive),-0.759 (inactive),-0.407,-0.186,1.72,2.49,2.18,0.544 (inactive),0.114,-0.0903 (inactive),-0.289 (inactive),-0.32 (inactive),-0.0159 (inactive),1.14,0.833 (inactive),0.196 (inactive),0.0432
CC(=O)O[C@H]1C2=CO[C@H](C)[C@H]3[C@H]4C5=C([C@H](O)[C@H]6O[C@H]6C5=O)[C@H](OC4C)[C@@]23C(=O)[C@@H]2O[C@@H]21 (stereo not given in full),0.25,-6.34 (inactive),0.298 (inactive),0.831 (inactive),16.6 (active),-0.458,-0.292,-0.119,-0.279,0.604,-0.16 (inactive),-0.0477,-0.312 (inactive),-0.431 (inactive),0.128 (inactive),0.1 (inactive),-1.05,-0.717 (inactive),-0.891 (inactive),-0.242
COc1ccc(COC(=O)NN=C2C[C@@H](O)[C@@H](O)[C@@H]3[C@@H]4C(=O)N(Cc5ccccc5)C(=O)[C@@H]4CC[C@H]23)cc1,-0.419,-0.541 (inactive),0.43 (inactive),0.702 (inactive),-0.0005 (inactive),0.273,-0.753,-0.429,-0.186,-1.44,-0.0671 (inactive),0.641,8.9 (active),0.507 (inactive),-1.3 (inactive),-1.17 (inactive),-0.411,1.43 (inactive),0.954 (inactive),0.729
O=C(NN=C1C[C@@H](O)[C@@H](O)[C@@H]2[C@@H]3C(=O)N(C[C@@H]4CCCO4)C(=O)[C@@H]3CC[C@H]12)OCc1ccccc1,-0.222,0.348 (inactive),0.458 (inactive),-0.834 (inactive),-0.105 (inactive),0.281,-0.341,0.146,0.219,-0.824,0.801 (inactive),0.318,1.35 (inactive),0.278 (inactive),0.284 (inactive),0.404 (inactive),-0.249,-0.92 (inactive),0.0865 (inactive),-0.165
